Laboratory results from PubChem BioAssay AID493012 (Sanford-Burnham Center for Chemical Genomics, 2011).
The campaign covered roughly 330,000 compounds. About 930 (0.28%) were called active. Shown is part of a subset that was picked to be rich in actives. Unmarked numbers belong to inactive results.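 Rule for the calls: active = inhibition of at least 40% at 20 µM, with no more than 30% in the related APOBEC3A deaminase screen; inactive = the rest.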

Biological target: DNA dC->dU-editing enzyme APOBEC-3G (Homo sapiens) (UniProt Q9HC16)
Sequence (Q9HC16 whole entry, looked up): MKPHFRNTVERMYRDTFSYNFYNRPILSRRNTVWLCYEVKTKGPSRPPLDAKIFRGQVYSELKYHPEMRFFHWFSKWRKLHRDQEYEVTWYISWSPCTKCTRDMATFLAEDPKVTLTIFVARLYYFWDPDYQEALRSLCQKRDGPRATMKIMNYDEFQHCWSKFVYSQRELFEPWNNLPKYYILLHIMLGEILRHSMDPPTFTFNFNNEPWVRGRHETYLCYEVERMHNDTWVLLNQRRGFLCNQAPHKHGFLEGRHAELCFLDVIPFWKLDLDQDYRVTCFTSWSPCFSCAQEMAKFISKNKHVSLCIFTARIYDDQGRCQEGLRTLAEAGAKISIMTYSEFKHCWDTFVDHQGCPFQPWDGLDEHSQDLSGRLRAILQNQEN
Test: APOBEC3G DNA deaminase inhibitors, primary screen, biochemical, fluorescence, single-stranded DNA substrate, uHTS (AID 493012);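 note: plate controls were DMSO wells with A3G for no effect and wells lacking A3G enzyme for full effect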
Conditions: recombinant A3G, ssDNA deamination FAM/TAMRA fluorescence; at 20 µM; stronger effect = higher value

| Structure (SMILES) | inhibition |
| --- | --- |
| Fc1ccc(/C=N/n2c(COc3ccccc3)n[nH]c2=S)cc1 | 13.5% |
| CCn1c(CSCc2c(Cl)cccc2Cl)n[nH]c1=S | 11.9% |
| CCOc1cc(C(=S)N2CCOCC2)ccc1OS(=O)(=O)c1ccc(Br)cc1 | -3.84% |
| Nc1c(NCCc2ccccc2)c2ccccc2oc1=O | -2.86% |
| COc1cccc(NCCC(=O)c2cccc([N+](=O)[O-])c2)c1 | 1.63% |
| CCc1nnc(NC(=O)C2CCN(C(=O)c3ccccc3C)CC2)s1 | -4.15% |
| Cn1c(N)cc(-c2ccc(F)cc2)c(C#N)c1=O | -8.38% |
| COc1ccc(/C=N/NC(=O)C(C)N(c2ccc(OC)cc2)S(C)(=O)=O)cc1 (stereo not drawn) | -4.56% |
| COc1ccc(N2C(=O)CC(Sc3n[nH]c(-c4ccc(C)cc4)n3)C2=O)cc1 (stereo not drawn) | 41.5% (active) |
| COc1cc(/C=C/C(=O)OCC(=O)N2CCOCC2)ccc1OCC#N | -3.2% |
| CCOc1ccc(-c2n[nH]c(=S)n2/N=C/c2cc3c(cc2[N+](=O)[O-])OCO3)cc1 | 1.59% |
| CCOC(=O)c1cnc(Nc2nc3ccccc3o2)nc1CSC(=S)N1CCCCC1 | -3.98% |
| CC(C)NC(=O)c1ccc(Sc2ccccc2)c([N+](=O)[O-])c1 | -2.3% |
| S=c1[nH]nc(-c2ccco2)n1/N=C/c1ccc(Br)s1 | 17% |
| S=c1[nH]nc(-c2ccco2)n1/N=C/c1ccccc1 | 44.3% (active) |
| S=c1[nH]nc(-c2cc(-c3ccsc3)n[nH]2)n1-c1ccccc1 | 20.5% |
| CCOc1cc(C(=S)N2CCOCC2)ccc1O | 51.9% (active) |

| Structure (SMILES) | inhibition |
| --- | --- |
| CN(C)c1nc(NN)nc(Nc2ccc(F)cc2)n1 | -0.168% |
| CC1(C)C[C@H]2C3=CCC4[C@@]5(C)CC[C@H](O)[C@](C)(CO)C5CC[C@@]4(C)[C@]3(C)C[C@@H](O)[C@@]2(CO)[C@@H](O)[C@@H]1O (stereo partly drawn) | -1.86% |
| S=c1[nH]nc(-c2cc(-c3ccccc3)n[nH]2)n1/N=C/c1c2ccccc2cc2ccccc12 | 43.4% (active) |
| COc1ccc(-n2nc(C(=O)NCC(=O)Nc3cccc(C)n3)c3ccccc3c2=O)cc1 | -3.64% |
| CCOc1ccc(CN2CCN(Cc3ccc4cc(F)ccc4n3)CC2CCO)cc1 (stereo not drawn) | -8.75% |
| O=C(CN1CCCCC1)Nc1ccccc1C(=O)NC1CC1 | -5.07% |
| CC(C)(C)C(=O)c1cnc(Nc2ccccc2)s1 | 17.8% |
| COc1ccccc1/C=C/C=N/n1c(-c2ccc(Cl)cc2Cl)n[nH]c1=S | -7.26% |
| CCCN1C2CCCC1CC(NC(=O)NC13CC4CC(CC(C4)C1)C3)C2 (stereo not drawn) | -7.31% |
| COc1cccc(NC(=O)N2CCCC2C(=O)NC2CCCCC2)c1 (stereo not drawn) | -7.25% |
| CC(C(=O)O)n1cnc2sc3c(c2c1=O)CCCC3 (stereo not drawn) | -3.08% |
| CCCn1c(O)c(CN2CCCC(C)C2)c(C)c(C#N)c1=O (stereo not drawn) | -4.49% |
| CC(=O)Nc1ccc(S(=O)(=O)NCCC(=O)N2CCN(c3ccccc3Cl)CC2)cc1 | -2.43% |
| COc1ccc(OCc2n[nH]c(=S)n2N)cc1 | 59.6% (active) |
| Cc1ccc(-n2c(N)c(C(=O)N3CCOCC3)sc2=S)c(C)c1 | 10.5% |
| S=c1[nH]nc(-c2ccc(Cl)cc2)n1CC1CCCO1 (stereo not drawn) | 43.8% (active) |
